IMPase inh: membrane-permeable compound that blocks inositol monophosphatase; P97697; CHO-M1 cells, IP1 accumulation, HTRF TR-FRET ratio; inhibition (IP1 accumulation), % at 46.1 µM; 120,000 tested, under 10 active; AID 901; active = well fitted curve in the direction sought with a large enough effect in the signal ratio, not every such curve was filed as active; inconclusive = small, poorly fitted or top-dose-only effect, or a change in a side signal; inactive = no such curve, though single readings can be large or run the other way; the % refers to the signal ratio;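 note: cells stimulated with carbachol in lithium chloride buffer; higher means more IMPase inhibition seen as more IP1 and lower FRET ratio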
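Elevated IP1 in lysates lowers TR-FRET signal (665/620 ratio and 620 channel reported). Cells were CHO-M1, given carbachol (50 uM as added) plus 50mM LiCl, pH 7.4, 30 min, 37C; compounds titrated up to 46 uM; AC50 by Hill equation.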
HPGD block: HPGD (human) dehydrogenase inhibition; P15428; purified HPGD, NADH fluorescence kinetic, PGE2 substrate; Potency, µM, hits mostly inhibitors; 4.3% of 150,000 active; active = well fitted inhibition curve with a large enough effect, not every such curve was filed as active; inconclusive = small, poorly fitted or top-dose-only effect, or another doubt; inactive = no such curve, though single readings can be large or run the other way
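NADH formation kinetics: reaction with 30 uM PGE2 and 1 mM NAD+ (final), 20 nM enzyme, Tris-HCl pH 8 with Tween 20, after 15 min compound preincubation at room temperature. Fluorescence change, last versus first of five reads.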
NPSR antag: neuropeptide S receptor (human) antagonism, cAMP; 1% of 220,000 active; AID 1461; Potency, µM (highest dose often 38.3 µM), hits mostly inhibitors; CHO-NPSR cells, cAMP TR-FRET, antagonist mode; Q6W5P4; note: nearly all actives have a fitted effect of over 50% in size
Target sequence (Q6W5P4 whole entry, looked up): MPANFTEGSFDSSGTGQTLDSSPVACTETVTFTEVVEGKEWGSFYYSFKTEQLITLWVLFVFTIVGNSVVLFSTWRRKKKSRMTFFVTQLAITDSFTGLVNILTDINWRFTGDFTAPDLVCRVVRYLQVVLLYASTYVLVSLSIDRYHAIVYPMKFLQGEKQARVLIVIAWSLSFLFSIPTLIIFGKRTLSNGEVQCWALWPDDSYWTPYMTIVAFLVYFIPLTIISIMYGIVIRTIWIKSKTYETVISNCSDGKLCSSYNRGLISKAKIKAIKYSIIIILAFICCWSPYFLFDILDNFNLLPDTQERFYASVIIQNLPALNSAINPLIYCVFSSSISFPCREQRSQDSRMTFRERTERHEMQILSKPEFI
ALDH1A1 inh: ALDH1A1 (human) enzyme inhibition | P00352 | Purified ALDH1A1, NADH fluorescence, propionaldehyde substrate | Potency, µM (series often up to 75.3 µM), actives largely listed as inhibitors | 7.3% of 220,000 active | AID 1030; active = well fitted inhibition curve with a large enough effect, not every such curve was filed as active; inconclusive = small, poorly fitted or top-dose-only effect, or another doubt; inactive = no such curve, though single readings can be large or run the other way
IMPase Li cell: cell-permeable IMPase inhibitors with lithium potentiation; CHO-M1 cells, IP1 TR-FRET (IP-One), carbachol + lithium; Potency, µM (titrated, usually from 59.4 µM), actives largely listed as inhibitors; 0.35% of 210,000 active; AID 1457;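 note: IP1 builds up when IMPase is blocked and the TR-FRET signal falls; nearly all actives have a fitted effect of over 50% in size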
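Concentration–response in CHO-M1 cells, lithium-potentiated; 30 min at 37C. IP1 detected by competitive TR-FRET after 10 min lysis at RT. Hill-fitted AC50.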
12-hLO inh: 12-hLO (ALOX12) enzyme inhibition. 0.12% of 150,000 active. Potency, µM (top dose mostly 57.1 µM), actives largely listed as inhibitors. P18054. AID 1452. purified 12-hLO, xylenol orange hydroperoxide absorbance; note: nearly all actives have a fitted effect of over 55% in size
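Purified human 12hLO (150 nM final) was preincubated with compounds for 15 min at room temperature in 25 mM Hepes pH 7.0, 0.01% Triton X-100, then reacted with 40 uM arachidonic acid for 30 min. Hydroperoxide was detected with ferrous iron/xylenol orange.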
A number is an active result; – = inactive; ? = inconclusive; · = not tested or not shown; ! = not confirmed by another sample; [ ] = another dose, or the depositor's remark. A selection: hits, their analogues and other compounds. The true share with any hit is near 8.9%. Unless noted, calls come from the whole dose curve; as a rule, active = well fitted curve in the direction sought with a large enough effect; inconclusive = small, poorly fitted or top-dose-only effect, or another doubt; inactive = no such curve, though single readings can be large; an effect the other way counts as inactive or inconclusive.

SMILES | IMPase inh | HPGD block | NPSR antag | ALDH1A1 inh | IMPase Li cell | 12-hLO inh
COc1cc(NC(=O)CCC(=O)OCCCC(F)(F)C(F)(F)F)nc(OC)n1 | · | · | – | – | – | ·
Cc1ccc(-n2c(N)c(C(=O)N3CCOCC3)sc2=S)cc1 | – | 10µM | – | 3.2µM | – | –
Cc1ccc(S(=O)(=O)Nc2cccc3ncccc23)cc1 | · | · | – | · | · | ·
CCOC(=O)N1CCN(CC(=O)c2ccc3c(c2)CCN3C(C)=O)CC1 | – | – | – | 25µM | – | –
CN(C)c1ccc(C(=S)N2CCN(Cc3ccccc3)CC2)cc1 | · | · | – | 32µM | – | ·
COc1ccc(C2C(C(=O)N3CCN(c4ccccc4F)CC3)c3ccccc3C(=O)N2C)cc1 (configuration not stated) | – | – | – | 0.89µM | – | –
CC(C)=CCOc1ccc(/C=C/C(=O)c2ccc(OCC=C(C)C)cc2OCC(=O)O)cc1 | · | 11µM | · | – | – | –[0.00818 µM]
CCn1c(C(=O)N2CCC(C(=O)NCc3cccs3)CC2)cc2sccc21 | – | – | – | – | – | –
CCOc1ccc2nc(SCC(=O)NCc3ccco3)sc2c1 | – | 22µM | – | – | – | –
Cc1ccc(C(=O)CSc2nnc(-c3ccc4[nH]c(C)c(C)c4c3)o2)cc1C | – | – | – | 1.41µM | – | –
Clc1ccc(-c2nnc(-c3ccccc3Cl)o2)cc1 | – | · | – | ? | · | –
Cc1ccc(C2=NOC(=O)/C2=C\C=C\c2ccccc2)cc1 | · | · | 10µM | 3.5µM | – | ·
Cc1cc(C(=O)O)ccc1[C@H](N)C(=O)O | – | – | · | – | – | –
NC(=O)c1cc(Cc2ccccc2)sc1NC(=O)c1ccco1 | – | 28µM | ? | 18µM | – | –
O=c1cc(-c2ccco2)nc(-c2cccs2)o1 | – | – | – | 14µM | – | –
O=C(NC(=S)Nc1ccc2[nH]ncc2c1)c1ccccc1 | – | ? | – | 10µM | – | ?
COc1ccccc1Nc1nnc(SCC(=O)N2CC(=O)Nc3ccccc32)s1 | – | · | – | – | · | –
CCOC(=O)c1ccc(NC(=O)CN2C(=O)NC3(CCCCCC3)C2=O)cc1 | · | · | – | – | – | ·
Cc1ccc(N/N=C2/CCCNC2=O)cc1 | – | – | – | 22µM | – | –
CCc1nc(SCC(=O)N2CCCC2)c2ccccc2n1 | – | – | – | – | – | –
COc1ccc(N2CCN(c3ccc(NC(=O)C4CCCCC4)cc3C#N)CC2)cc1 | – | ? | – | ? | ? | –
Cc1ccc(OCCN2CCN(CC(O)Cn3c4ccccc4c4ccccc43)CC2)cc1 (configuration not stated) | – | ? | – | ? | – | –
CN(Cc1cccnc1)Cc1c(C(=O)N2CCc3ccccc3C2)nc2ccc(Cl)cn12 | · | · | – | ? | – | ·
Cc1ccc(S(=O)(=O)N(CC(=O)N2CCC(C)CC2)c2cccc(C)c2)cc1 | – | – | – | 11µM | – | –
N#Cc1cc2c(nc1SCC(=O)N1CCCCC1)CCCCC2 | – | 25µM | ? | 22µM | – | –
SMILES | IMPase inh | HPGD block | NPSR antag | ALDH1A1 inh | IMPase Li cell | 12-hLO inh
O=[N+]([O-])c1cccc(-c2csc(CS(=O)(=O)Cc3ccco3)n2)c1 | · | · | – | ? | · | ·
CCOc1ccc2nc(SCC(=O)Nc3cccc(S(=O)(=O)NC4=NCCCCC4)c3)[nH]c2c1 | · | · | – | ? | – | ·
NC(=O)Cc1nc2scc(-c3ccccc3)c2c(=O)[nH]1 | · | · | – | 13µM | – | ·
COc1cccc(C2C(=O)N(C3CCCCC3)CC(=O)N2Cc2ccc(F)cc2)c1 (configuration not stated) | – | – | – | ? | – | –
CC1CCc2c(sc3nc(CN4CCOCC4)nc(Sc4ccccc4)c23)C1 (configuration not stated) | · | – | – | 25µM | – | –
Cc1ccc(S(=O)(=O)c2cnc(-c3ccccc3)nc2N2CCN(C)CC2)cc1 | · | · | – | 2.2µM | – | ·
COc1ccc2c(c1O)Cc1ccccc1C2=O | · | – | – | ? | – | –
COc1ccc(C(=O)c2ccc(OC)c(N)c2)cc1N | – | – | – | 20µM | – | –
O=[N+]([O-])c1ccc(O)c(C=Nc2ccc3c(c2)OCO3)c1 | · | · | – | ? | · | ·
CC(C)N(C(=O)CSc1nnc(-c2cc3ccccc3cc2O)n1Cc1ccco1)C(C)C | – | – | – | – | – | –
O=C(Nc1ccc(Cl)c(Cl)c1)c1ccc(Cn2cc(Cl)cn2)cc1 | – | ? | – | – | – | –
COC1=C/C(=C/c2c(N)n3nc(-c4ccc(C)cc4)sc3nc2=O)C=CC1=O | · | · | – | 1.1µM | – | ·

Source: PubChem
